Data on 23 compounds can be found in PubChem BioAssay (NCI).

Compounds without any hit were thinned out: in the full panel of roughly 79,000, 15% have a hit. Unmarked numbers belong to inactive results. Activity calls are given as the source filed them. No stated cut-off is given here; in the data, active means growth inhibition above about 70%; inactive means the rest.

A short description of test [1]: NCI Yeast Anticancer Drug Screen. Data for the rad50 strain (AID 155).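 Further: 0% = growth of vehicle-only cultures of the same strain.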 The following applies: S. cerevisiae rad50 strain growth inhibition; at 50.0 µM; active compounds read high. In outline: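 Genetically altered yeast (DNA repair pathway); compound treatment; growth inhibition vs vehicle ctrl.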
Test [2] is described as follows: NCI Yeast Anticancer Drug Screen. Data for the mec2-1 strain (AID 157). To be noted: S. cerevisiae mec2-1 strain, at 50.0 µM, active compounds read high. The essentials: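 Using mec2-1 yeast: add compound, measure growth, express inhibition versus vehicle-treated cultures.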
Test [3] is described as follows: NCI Yeast Anticancer Drug Screen. Data for the sgs1 mgt1 strain (AID 161).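 Further: 0% = growth of cultures given vehicle only.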 The following applies: S. cerevisiae sgs1 mgt1 strain, at 50.0 µM, active compounds read high. In outline:
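This yeast growth screen uses a strain with defined DNA-repair lesions; compound-treated growth is compared with vehicle-treated growth.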

A short description of test [4]: NCI Yeast Anticancer Drug Screen. Data for the cln2 rad14 strain (AID 165).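 Further: 0% = growth equal to vehicle treated cultures.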 To be noted: S. cerevisiae cln2 rad14 strain, at 50.0 µM, active compounds read high. In outline: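 Yeast strain cln2 rad14, bearing defects in cell cycle control and DNA repair, serves as the test system; values reflect growth inhibition compared with vehicle.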
The nature of test [5]: NCI Yeast Anticancer Drug Screen. Data for the mlh1 rad18 strain (AID 175). The following applies: S. cerevisiae mlh1 rad18 strain growth inhibition; at 50.0 µM; active compounds read high. In outline: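 Steps: expose repair-defective yeast to compound; measure growth; express inhibition against vehicle-treated controls.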
The nature of test [6]: NCI Yeast Anticancer Drug Screen. Data for the bub3 strain (AID 167). The following applies: S. cerevisiae bub3 mutant strain, at 50.0 µM, active compounds read high. In outline: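 Yeast carrying a defined mutation is treated with each compound, and growth is compared with that of vehicle-exposed cells to give inhibition.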

As for `CC12CCCCC1C1=C(CCCC1)CC2` (centres undefined), the growth inhibition is -4.1% in test [1]; -4.95% in test [2]; -5.35% in test [3]; 9.4% in test [4]; -17.6% in test [5].

Turning to `O=C1OC(c2ccccc2)=N/C1=C\c1cccc2ccccc12`, the growth inhibition in test [1] is -45.9%; in test [2], -36.6%; in test [3], -13.6%; in test [4] it was 0.35%; in test [5], -31.1%.

On to `CC(=O)/C(=C\c1ccccc1)C(=O)CCN(C)C`, for which the growth inhibition in test [1] is 21.9%; in test [2] it was 36.6%; in test [3], 14.4%; in test [4] it was 12.2%; in test [5] it was -9.9%.

As for `NC(=O)n1ccc(CC(O)(C(F)(F)F)C(F)(F)F)n1`, the growth inhibition in test [1] was -13.2%; in test [2], 44%; in test [3] it was -2.55%; in test [4] it was 55.1%; in test [5] it was 22.4%.

`CC(C)=CCCC(C)(OC1OC(COC2OCC(O)C(O)C2O)C(O)C(O)C1O)C1CCC2(C)C1C(O)CC1C3(C)CCC(OC4OC(CO)C(O)C(O)C4OC4OC(CO)C(O)C(O)C4O)C(C)(C)C3CCC12C` (centres undefined): the growth inhibition in test [1] was -15.8%; in test [2], -26.1%; in test [3], -6.05%; in test [4], 6.6%; in test [5] it was 18.4%.

With `CC(C(=O)O)C(C)C(=O)O` (centres undefined), the growth inhibition in test [1] is 3.3%; in test [2], 4.15%; in test [3], 9.8%; in test [4], 6.45%; in test [5], 14.2%.

For the compound `O=S(=O)(Nc1cccc(Cl)c1)c1ccc(Cl)cc1`, the growth inhibition in test [1] was 99.7% (active); in test [2] it was 99.8% (active); in test [3], 99.8% (active); in test [4], 99.6% (active); in test [5] it was 99.7% (active).

Take `Cn1nnc(/C(N)=N/N=C/c2ccccc2)n1`: the growth inhibition in test [1] was 1.95%; in test [2], -10.8%; in test [3], -1.55%; in test [4], -22.2%; in test [5], -15.4%.

In the case of `Cc1ccnc2c1NC(=O)c1cccnc1N2C1CC1`, the growth inhibition was 2.35% in test [1]; -1.95% in test [2]; -8.6% in test [3]; -9.35% in test [4]; 20.8% in test [5].

`CC(=O)CC(C)(C)NNC(N)=S`: the growth inhibition was 1.45% in test [1]; 0.7% in test [2]; 14.3% in test [3]; -21.6% in test [4]; 22.2% in test [5].

For the compound `COC(=O)C(C)NC(=O)C(C)NC(=O)c1cc(OC)c(OC)c(OC)c1` (centres undefined), the growth inhibition was 28.2% in test [1]; 17.8% in test [2]; 17.4% in test [3]; 17.1% in test [4]; 15.8% in test [5].

Take `CC(C)=CCC/C(C)=C/CNc1ncnc2c1ncn2C1OC(CO)C(O)C1O` (centres undefined): the growth inhibition was -4.3% in test [1]; 13.7% in test [2]; 6.6% in test [3]; -37% in test [4]; 27.6% in test [5].

In the case of `O=C(CNC(=O)c1ccccc1)NCS(=O)(=O)O`, the growth inhibition in test [1] was 12.2%; in test [2], -3.6%; in test [3], 19%; in test [4], 14.7%; in test [5] it was 11.3%.

Take `CCCCCCCCCCCCCCCCCC(=O)N/N=C\c1ccc(O)c(OC)c1`: the growth inhibition in test [1] was -11.6%; in test [2] it was -13.6%; in test [3], -9.35%; in test [4] it was -56.8%; in test [5], 6.5%.

Take `C(=N\N=C\c1ccccc1)/c1ccccc1`: the growth inhibition in test [1] is 14.7%; in test [2], 4.65%; in test [3], 3.5%; in test [4] it was -52.5%; in test [5], 16.6%.

Turning to `CCCCCCCCCCCCCCCCSc1ccc(S(=O)(=O)N(C)C)cc1N`, the growth inhibition in test [1] was -16.3%; in test [2] it was -36.8%; in test [3], 3.15%; in test [4], 10%; in test [5], 11.9%.

`Cc1sc2c(c1C)C(=O)c1cccn1-2`: the growth inhibition is 4.95% in test [1]; -27.8% in test [2]; -21.6% in test [3]; -13.9% in test [6]; -1% in test [5].

As for `O=C(O)c1ccccc1Cc1c[nH]c2ccccc12`, the growth inhibition in test [1] is -37.3%; in test [2] it was 4.95%; in test [3], -0.8%; in test [6], 41.3%; in test [5], -5.05%.

On to `O=C(NCCN1CCNCC1)c1ccc(Cl)cc1`, for which the growth inhibition in test [1] is 26.9%; in test [2], 40%; in test [3] it was 30.8%; in test [6] it was 33.6%; in test [5], 40.2%.

In the case of `COc1cc2cnc(-c3ccncc3)c(N)c2cc1OC`, the growth inhibition was -0.75% in test [1]; 8.4% in test [2]; -11.6% in test [3]; 7.8% in test [6]; 7.65% in test [5].

For the compound `N#C[C@H](c1nc2ccccc2[nH]1)c1nc2ccccc2nc1Cl`, the growth inhibition in test [1] was 5.5%; in test [2] it was 2.5%; in test [3], 21.9%; in test [6] it was 15.3%; in test [5] it was 12.7%.

For the compound `ClC(Cl)C1OCCCO1`, the growth inhibition in test [1] is -32.4%; in test [2] it was -17.4%; in test [3], -23.2%; in test [6], 12.2%; in test [5], -8.25%.

`CCCCC(C)C(C)O` (centres undefined): the growth inhibition is -28.5% in test [1], -62.1% in test [2], -24.6% in test [3] and -33.9% in test [6].
